In one assay the test system is XIP peptide (Xip251-270). The experiment in a line: small-molecule binders of XIP peptide, primary screen, biochemical, small-molecule microarray, fluorescence 635/667 nm, 0.5 µg/mL protein (AID 1183). The settings on record: small-molecule microarray binding, fluorescence 635 nm; higher = more signal.
`CCOC(=O)[C@H](CC(C)C)NC(=O)CCC1CC(OC(=O)NCCc2ccc(F)cc2)CC2(CCCC(COC(=O)NCCOc3ccccc3)O2)O1` (some centres undefined): the composite z-score came to 0.31. Still for that read-out and setting: as for `COC(=O)CC=C[C@@H](C)[C@@H](C=NO[C@@H](C)c1cn([C@H](CO)Cc2ccccc2)nn1)NS(=O)(=O)c1ccc(C)cc1`, the figure is 0.464.

As for `O=C(NN=C1C[C@@H](O)[C@@H](O)[C@@H]2[C@@H]3C(=O)N(C[C@@H]4CCCO4)C(=O)[C@@H]3CC[C@@H]12)OCc1ccccc1`, the composite z-score turned out to be 0.126. `C#CCCCON=C1C[C@@H](O)[C@@H](O)[C@@H]2[C@@H]3C(=O)N(c4cccc(Oc5ccccc5)c4)C(=O)[C@@H]3CC[C@H]12`: the composite z-score is 0.507. In the case of `COc1ccc(O[C@H]2C=C[C@@H](c3ccccc3)O[C@@H]2COC(=O)CCC(C)=NO[C@@H]2O[C@H](COC(C)=O)[C@@H](OC(C)=O)[C@H](OC(C)=O)[C@H]2OC(C)=O)cc1`, the composite z-score is 0.495. Take `COc1cc(O)c(C(=O)C=Cc2ccc3c(c2)OCO3)c(OC)c1`: the composite z-score was -0.218. For `C#CCCCON=C1C[C@@H](O)[C@@H](O)[C@@H]2[C@@H]3C(=O)N(C(C)(C)C)C(=O)[C@@H]3CC[C@H]12`, the composite z-score was -0.385. `CCOC(=O)[C@H](CC(C)C)NC(=O)CCC1CC(OC(=O)NCCc2ccc(F)cc2)CC2(CCCC(COC(=O)NCCC(C)C)O2)O1` (some centres undefined): the composite z-score is -0.228.

System in another assay: not listed separately
The experiment in a line: Plasmodium falciparum growth inhibition, primary screen, strain 3D7, DAPI fluorescence, 100 nL (AID 1184).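 Also: parasites grown inside human red blood cells in medium with human serum.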 The settings on record: P. falciparum 3D7 growth, 3 d, higher = more signal.
On to `C[C@@H](c1ccccc1)N1C(=O)[C@H]2[C@H]3[C@H](O)[C@H](O)CC(=NO[C@@H]4O[C@H](CO)[C@@H](O)[C@H](O)[C@H]4O)[C@@H]3CC[C@H]2C1=O`, for which the z-score is -2.33. Turning to `Cn1c(=O)n2n(c1=O)[C@H]1[C@H](O)[C@@H]3O[C@@H]3C(=NOCc3ccccc3)[C@H]1CC2`, the z-score turned out to be 0.769.

Turning to `COC(=O)CC=C[C@@H](C)[C@@H](C=NO[C@@H]1O[C@H](COC(C)=O)[C@@H](OC(C)=O)[C@H](OC(C)=O)[C@H]1OC(C)=O)OC`, the z-score is -0.0925.

The molecule `CCN1C(=O)[C@H]2[C@H]3[C@H](O)[C@H](O)CC(=NOC[C@H]4O[C@H](c5ccccc5)C=C[C@@H]4Oc4ccc(OC)cc4)[C@@H]3CC[C@H]2C1=O` gave a z-score of 0.188.

Molecule `COC(=O)CC=C[C@@H](C)[C@@H](C=NOCC[C@@H]1C=C[C@H](OC(C)=O)[C@@H](COC(C)=O)O1)NS(=O)(=O)c1ccc(C)cc1` showed a z-score of 0.0783. Consider `CC(C)CON=C1C[C@@H](O)[C@@H](O)[C@@H]2[C@@H]3C(=O)N(C4CCCCC4)C(=O)[C@@H]3CC[C@H]12`, for which the z-score is -0.0504.

Take `CCOC(=O)[C@H](Cc1ccccc1)NC(=O)CCC1CC(OC(=O)NCCc2ccc(F)cc2)CC2(CCCC(COC(=O)NCCc3ccccc3OC)O2)O1` (some centres undefined): the z-score is -1.94.

On to `CC(C)CON=C1C[C@@H](O)[C@@H](O)[C@@H]2[C@@H]3C(=O)N(c4cccc(Oc5ccccc5)c4)C(=O)[C@@H]3CC[C@@H]12`, for which the z-score turned out to be 0.299.

`CC(C)CON=C1C[C@@H](O)[C@@H](O)[C@@H]2[C@@H]3C(=O)N(C(C)(C)C)C(=O)[C@@H]3CC[C@H]12`: the z-score worked out at 1.75. With `COc1ccc(O[C@@H]2[C@H](O)CO[C@H]2C=Cc2ccccc2)cc1`, the z-score came to 0.465. Turning to `O=C(NN=C1C[C@@H](O)[C@@H](O)[C@@H]2[C@@H]3C(=O)N(Cc4ccccc4)C(=O)[C@@H]3CC[C@@H]12)OCc1ccccc1`, the z-score came to 0.915. The molecule `CCC(=O)[C@@]1(O)C(=O)N2C(=C3C(=O)OCC[C@@H]31)N(Cc1ccccc1)C(C)=C(C(=O)OC)[C@H]2c1ccccc1` came in with a z-score of 0.663. On to `CO[C@H]1COC(=O)CCC[C@@H](C)[C@H](OC)COC(=O)[C@@H]2CCCN2C(=O)CC=C[C@@H]1C`, for which the z-score was -0.74. For the molecule `CCCNC(=O)OC[C@H]1O[C@H](CCON=C(C)CCN2CCCc3nc(C)c(C)cc32)C=C[C@@H]1Oc1ccc(OC)cc1`, the z-score was -2.33. Still for that read-out and setting: as for `COc1ccc(COC(=O)NN=C2C[C@@H](O)[C@@H](O)[C@@H]3[C@@H]4C(=O)N(C5CCCCC5)C(=O)[C@@H]4CC[C@H]23)cc1`, the figure is -0.336; as for `CC(C)CON=C1C[C@@H](O)[C@@H](O)[C@@H]2[C@@H]3C(=O)N(Cc4ccc5c(c4)OCO5)C(=O)[C@@H]3CC[C@H]12`, -0.613. As for `CON=CC[C@@H]1C=C[C@H](OC(C)=O)[C@@H](COC(C)=O)O1`, the z-score amounted to 1.2. Still for that read-out and setting: the same measure for `CO[C@H]1COC(=O)CC=C[C@H](C)[C@@H](OC)COC(=O)[C@@H](C)NC(=O)CC=C[C@@H]1C`: -0.297; for `CC(=O)OC[C@H]1O[C@H](CC=NO[C@H](C)c2cn([C@H](CO)Cc3ccccc3)nn2)C=C[C@@H]1OC(C)=O`: 0.242. As for `CC(C)=CCCC(C)=CCON=C1C[C@@H](O)[C@@H](O)[C@@H]2[C@@H]3C(=O)N(c4ccc(F)cc4F)C(=O)[C@@H]3CC[C@@H]12`, the z-score is -1.59. Take `COC(=O)CC=C[C@H](C)[C@@H](OCc1cccc(Br)c1)[C@@H](C)[C@H](OC)C1CCCCC1`: the z-score was 0.536.

Turning to `COC(=O)[C@H](C)NC(=O)CCC1CC(OC(=O)NCc2cccc3ccccc23)CC2(CCCC(COC(=O)NCC(c3ccccc3)c3ccccc3)O2)O1` (some centres undefined), the z-score was -1.87. Molecule `C#CCCCON=C1C[C@@H](O)[C@@H](O)[C@@H]2[C@@H]3C(=O)N(Cc4ccccc4)C(=O)[C@@H]3CC[C@@H]12` gave a z-score of 0.542.

As for `COC(=O)[C@H](C)NC(=O)CCC1CC(OC(=O)NCCc2ccc(F)cc2)CC2(CCCC(COC(=O)NCc3cccc(C(F)(F)F)c3)O2)O1` (some centres undefined), the z-score is -0.506. `CCc1cc2c(nc1CC)CCN(CCC(C)=NO[C@H](C)c1cn([C@H](CO)Cc3ccccc3)nn1)C2`: the z-score was -1.91. As for `Cc1cc2c(nc1C)CCCN2CC(O)CN1CCCc2nc(C)c(C)cc21`, the z-score is -0.958. Take `CO[C@@H]1COC(=O)[C@H](CCSC)NC(=O)CC=C[C@@H](C)COC(=O)CCC[C@H]1C`: the z-score is -0.766. With `O=C1[C@H]2[C@H]3[C@H](O)[C@H](O)CC(=NOCc4ccccc4)[C@@H]3CC[C@H]2C(=O)N1Cc1ccc2c(c1)OCO2`, the z-score is -0.364.

Take `CCOC(=O)[C@H](CC(C)C)NC(=O)CCC1CC(OC(=O)NCCc2ccc(F)cc2)CC2(CCCC(COC(=O)NCCOc3ccccc3)O2)O1` (some centres undefined): the z-score was -2.02.

`COC(=O)CC=C[C@@H](C)[C@@H](C=NO[C@@H](C)c1cn([C@H](CO)Cc2ccccc2)nn1)NS(=O)(=O)c1ccc(C)cc1` showed a z-score of 0.281. `O=C(NN=C1C[C@@H](O)[C@@H](O)[C@@H]2[C@@H]3C(=O)N(C[C@@H]4CCCO4)C(=O)[C@@H]3CC[C@@H]12)OCc1ccccc1` yielded a z-score of 0.263. As to `C#CCCCON=C1C[C@@H](O)[C@@H](O)[C@@H]2[C@@H]3C(=O)N(c4cccc(Oc5ccccc5)c4)C(=O)[C@@H]3CC[C@H]12`, the z-score amounted to 0.63. As for `COc1ccc(O[C@H]2C=C[C@@H](c3ccccc3)O[C@@H]2COC(=O)CCC(C)=NO[C@@H]2O[C@H](COC(C)=O)[C@@H](OC(C)=O)[C@H](OC(C)=O)[C@H]2OC(C)=O)cc1`, the z-score was -0.0102. Still for that read-out and setting: the same measure for `COc1cc(O)c(C(=O)C=Cc2ccc3c(c2)OCO3)c(OC)c1`: -0.973; for `C#CCCCON=C1C[C@@H](O)[C@@H](O)[C@@H]2[C@@H]3C(=O)N(C(C)(C)C)C(=O)[C@@H]3CC[C@H]12`: -0.381.

Turning to `CCOC(=O)[C@H](CC(C)C)NC(=O)CCC1CC(OC(=O)NCCc2ccc(F)cc2)CC2(CCCC(COC(=O)NCCC(C)C)O2)O1` (some centres undefined), the z-score was -0.329.

Values taken from PubChem BioAssay.
